Compound activity from PubChem.
AMA1 RON2 block – qHTS for Inhibitors of AMA1-RON; Towards Development of Antimalarial Drug Lead: Primary Screen | 0.2% of 360,000 active | Potency, µM (top dose mostly 58.2 µM), for the others: at the highest dose activity change, negative = inhibition, hits mostly inhibitors | AlphaScreen AMA1-biotinylated RON2 peptide binding | Plasmodium falciparum AMA1 (3D7) - RON2 peptide interaction;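 also: 0% = vehicle wells and -100% = peptide control; nearly all actives have a fitted effect of over 45% in size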
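AMA1 (3D7) with his tag at 25 nM final met compounds first, then biotinylated RON2 peptide at 25 nM; detection used donor plus acceptor beads, 10 µg/mL apiece, read by AlphaScreen after 30 min at room temperature.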
AmpC inh no detg – qHTS Inhibitors of AmpC Beta-Lactamase (assay without detergent). 0.52% of 330,000 active. P00811. Potency, µM (top dose mostly 57.1 µM), for inactives: at the top dose activity change, negative = inhibition, most hits filed as inhibitors. AID 485341, 2010. AmpC nitrocefin hydrolysis, absorbance 480 nm, 0.0001% Triton;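 also: plate controls were no compound for no effect and no enzyme for full effect; nearly all actives have a fitted effect of over 20% in size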
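AmpC (5.3 nM in the dispensed reagent) in 20 mM phosphate pH 7.0 with 0.01% (detergent screen) or 0.0001% Triton X-100 was preincubated with compounds for 15 min at room temperature. Nitrocefin was then added from an 800 uM solution, and hydrolysis was followed at 480 nm.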
AmpC inh detg – qHTS Inhibitors of AmpC Beta-Lactamase (assay with detergent); Potency, µM (top dose mostly 114 µM), without a hit: top-dose activity change, negative = inhibition, most hits filed as inhibitors; 0.041% of 370,000 active; P00811; AmpC hydrolysis of nitrocefin, absorbance 480 nm, 0.01% Triton;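 also: 0% = no-compound wells and -100% = no-enzyme wells; nearly all actives have a fitted effect of over 25% in size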
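20 mM phosphate pH 7.0 + 0.01% (detergent screen) or 0.0001% Triton X-100; 5.3 nM AmpC reagent; cpd preinc 15 min RT; nitrocefin (800 uM stock) to start; A480 q20 s × 4 min; Activity was normalised to no-enzyme and no-compound control wells.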
Giardia FBPA inh – qHTS Assay for Inhibitors of Fructose-1,6-bisphosphate Aldolase from Giardia Lamblia; A8B2U2; purified Giardia FBPA; Potency, µM (doses to about 59.6 µM), inactives show top-dose activity, negative = inhibition, usual class: inhibitors; 0.71% of 290,000 active; also: nearly all actives have a fitted effect of over 55% in size
Target sequence (A8B2U2 whole entry, looked up): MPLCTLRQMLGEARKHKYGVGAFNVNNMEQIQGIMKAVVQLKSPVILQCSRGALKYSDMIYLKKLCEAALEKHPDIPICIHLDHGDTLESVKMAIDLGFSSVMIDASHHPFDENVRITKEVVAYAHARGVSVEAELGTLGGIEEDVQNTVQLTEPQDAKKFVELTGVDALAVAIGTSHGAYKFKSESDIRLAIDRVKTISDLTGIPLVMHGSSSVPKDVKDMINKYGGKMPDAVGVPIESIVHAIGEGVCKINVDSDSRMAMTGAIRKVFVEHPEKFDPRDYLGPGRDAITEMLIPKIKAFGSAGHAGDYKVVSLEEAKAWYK
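Giardia FBPA (40 nM reagent) was preincubated 10 min at RT with compound (up to 57.5 uM final), then substrate plus GAPDH/TPI/NAD/arsenate coupling system with diaphorase/resazurin was added; resorufin fluorescence (525/598 nm) was read after 20 min.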
Starred values were filed as active, the others as inactive. Rows were chosen to be rich in hits. Some 1.1% of all compounds tested hit in one or more screens of this group. Calls follow the shape of the dose curve; as a rule, active = well fitted curve in the direction sought with a large enough effect; inconclusive = small, poorly fitted or top-dose-only effect, or another doubt; inactive = no such curve, though single readings can be large; an effect the other way counts as inactive or inconclusive. Unless noted, % is scaled to controls: 0 for no effect and ±100 for the full control effect; potency is read from the fitted curve at half-maximal effect.

NS(=O)(=O)c1cccc(NS(=O)(=O)c2ccc(/C=C/C(=O)OCC(=O)c3ccccc3)cc2)c1 was read as AMA1 RON2 block -0.9%, AmpC inh no detg 3.55µM*, AmpC inh detg -13.5% and Giardia FBPA inh 0.3%.
For Oc1cccc(C=Nc2cccc3ccccc23)c1O the results were AMA1 RON2 block inconclusive, AmpC inh no detg -53.1%, AmpC inh detg -10.3% and Giardia FBPA inh inconclusive.
CCOC(=O)C1=C(N)OC2=C(C(=O)CCC2)C1c1cccs1 (centres undefined) was read as AMA1 RON2 block -1.8%, AmpC inh no detg -15.0%, AmpC inh detg 5.8% and Giardia FBPA inh 12.6µM*.
`COc1ccc(CN2C[C@H]3CCCN3c3cc(Br)ccc3S2(=O)=O)cc1` gave AMA1 RON2 block 1.6% and AmpC inh no detg 20µM*.
`O=C(Nc1sc2c(c1C(=O)O)CCC2)c1ccccc1` gave AMA1 RON2 block -6.9%, AmpC inh no detg -21.7%, AmpC inh detg -10.7% and Giardia FBPA inh -26.0%.
For COc1cc2c(cc1NCc1ccc3c(c1)OCO3)oc1ccccc12 the results were AMA1 RON2 block 31.6µM*, AmpC inh no detg -23.8%, AmpC inh detg -13.1% and Giardia FBPA inh -1.3%.
For Cc1cccc(S(=O)(=O)NC(=O)C2(C)CCN2C(=O)Cc2cc(F)ccc2F)c1 (centres undefined) the results were AMA1 RON2 block 39.8µM*.
For CCn1cc(/C=N/NC(=O)c2ccc(C#N)cc2F)c2ccccc21 the results were AMA1 RON2 block 10.8%, AmpC inh no detg -30.7%, AmpC inh detg -0.8% and Giardia FBPA inh 15.8µM*.
Screening Cc1csc(-c2nc3ccccc3n2C(C(=O)NC(C)(C)C)c2ccccc2)c1 (centres undefined) returned AMA1 RON2 block 9.0%.
Screening C=CCSc1ncnc2c1oc1nc3c(cc12)COC(C)(C)C3 returned AMA1 RON2 block -1.7%, AmpC inh no detg -9.8%, AmpC inh detg 6.2% and Giardia FBPA inh -0.7%.
`FC(F)(F)C1=Nc2cccc3cccc(c23)N1` gave AMA1 RON2 block inconclusive, AmpC inh no detg 8.91µM* and AmpC inh detg inconclusive.
`Oc1[nH]c2ccc(Br)cc2c1N=NC(=S)N1CCOCC1` gave AMA1 RON2 block -25.1%, AmpC inh no detg -30.9%, AmpC inh detg 9.2% and Giardia FBPA inh inconclusive.
For O=[N+]([O-])c1ccc(Sc2nc3ccccc3o2)c([N+](=O)[O-])c1 the results were AMA1 RON2 block 26.7µM*, AmpC inh no detg -23.7%, AmpC inh detg inconclusive and Giardia FBPA inh -18.3%.
COC(=O)C(C(=O)OC)C(Cc1cc(F)cc(F)c1F)NC=O (centres undefined) was read as Giardia FBPA inh 0.6%.
For Cn1c(Oc2ccccc2NCc2cc(Br)ccc2O)cc(=O)n(C)c1=O the results were AMA1 RON2 block -1.6%, AmpC inh no detg 22.4µM*, AmpC inh detg inconclusive and Giardia FBPA inh -16.7%.
`Cc1ccc2nc3c(cc(C(=O)NCc4ccco4)c(=N)n3C(C)C)c(=O)n2c1` gave AmpC inh detg 11.5%.
Screening Cc1cc(NCC(=O)Nc2ccc(C)c(S(=O)(=O)N3CCOCC3)c2)ccc1Br returned AMA1 RON2 block -12.8%.
`CSCCC(NC(=O)COc1ccccc1)C(=O)OCC(=O)c1ccccc1` (centres undefined) gave AMA1 RON2 block -4.2%, AmpC inh no detg 1.7% and AmpC inh detg 2.7%.
Screening Cc1ccc2nc(-c3ccc(SCC(=O)Nc4ccc5c(c4)OCCO5)nc3)[nH]c2c1 returned AMA1 RON2 block -1.0%, AmpC inh no detg -26.8%, AmpC inh detg inconclusive and Giardia FBPA inh -5.7%.
Cc1cc2c(=O)n(Cc3ccco3)c(SCC(=O)c3ccc(Cl)s3)nc2s1 was read as AMA1 RON2 block 6.4%, AmpC inh no detg 28.2µM*, AmpC inh detg -1.2% and Giardia FBPA inh -4.5%.
